GPR151 ag – activates the human receptor GPR151; Q8TDV0; PathHunter beta-arrestin GPR151 cells, luminescence; activation, % at 11.2 µM; 650,000 tested, 1% active; AID 1508602; in the data active = activation above about 4.9%;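 note: 0% = median of compound wells and 100% = cells with positive control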
Target sequence (Q8TDV0 whole entry, looked up): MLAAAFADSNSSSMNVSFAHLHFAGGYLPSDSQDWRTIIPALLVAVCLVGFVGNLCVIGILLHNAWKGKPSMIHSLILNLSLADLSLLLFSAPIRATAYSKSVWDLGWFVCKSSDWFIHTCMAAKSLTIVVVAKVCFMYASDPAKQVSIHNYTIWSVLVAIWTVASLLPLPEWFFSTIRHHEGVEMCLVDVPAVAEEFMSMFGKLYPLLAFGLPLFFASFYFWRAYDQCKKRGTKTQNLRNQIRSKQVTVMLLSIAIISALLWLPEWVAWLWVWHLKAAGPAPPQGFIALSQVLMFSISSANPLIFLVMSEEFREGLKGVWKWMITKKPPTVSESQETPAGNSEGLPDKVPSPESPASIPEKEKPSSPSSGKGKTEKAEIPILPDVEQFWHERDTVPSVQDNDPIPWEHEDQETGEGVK
FBW7 act – human FBW7 E3 ligase activation, primary screen; AlphaScreen FBW7–phospho-cyclin E peptide binding, activator screen; normalized activity (activation), % at 26.1 µM; 650,000 tested, 0.13% active; AID 1259310; in the data active = normalized activity above about 1.9%;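 note: purified mutant Fbw7 with reduced substrate affinity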
TEAD-YAP inh – TEAD-YAP interaction inhibition | HEK-TIYL cells, TEAD-Gal4/YAP UAS-luciferase luminescence | 640,000 tested, 1.4% active | inhibition, % at 9.12 µM; in the data active = inhibition above about 32%;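 note: 0% = median of test compound wells and 100% = reference inhibitor wells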
MITF inh – human MITF inhibition, primary screen; O75030; AlphaScreen MITF homodimerization, bead proximity signal; inhibition, % at 2.6 µM; 650,000 tested, 0.91% active; AID 1259374; in the data active = inhibition above about 50%;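 note: 0% = vehicle wells with protein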
MITF inh conf – confirmation of human MITF inhibitors | shares compounds with MITF inh | AlphaScreen MITF homodimerization, biotin/His-MITF beads | inhibition, % at 2.6 µM | 4,700 tested, 16% active;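 active = inhibition above a cutoff derived from the DMSO control wells, cut at about 28% in these data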;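 note: 0% = MITF dimer wells with DMSO only; inhibitors lower the bead chemiluminescence by keeping MITF from dimerizing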
AlphaScreen intf2 – counter-screen: compounds optically interfering with AlphaScreen. 4,700 tested, 7.6% active. LysRS AlphaScreen counterscreen, signal interference, triplicate. shares compounds with MITF inh. inhibition, % at 2.6 µM;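 active = inhibition above a cutoff derived from the DMSO control wells, cut at about 30% in these data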
* marks the source's active call; other numbers are inactive results; · = no result shown. A selection: hits, their analogues and other compounds. The true share with any hit is near 3.5%.

SMILES	GPR151 ag	FBW7 act	TEAD-YAP inh	MITF inh	MITF inh conf	AlphaScreen intf2
CCCCOCC(O)Cn1c(Cc2ccccc2)nc2ccccc21 (stereo not drawn)	0.9	-0.1	-5.9	57.6*	5.8	16.0
CC(=O)c1ccc(S(=O)(=O)N(CCCO)Cc2cc3cc(C)c(C)cc3[nH]c2=O)cc1	-1.0	-0.2	-3.4	73.5*	5.3	12.8
CCc1nc(NCC(C)C)c2nnn(Cc3ccccc3)c2n1	0.3	0.0	-2.6	61.5*	-5.7	-2.2
O=C(NC1CCCCC1)NC1CCN(Cc2nnnn2Cc2ccco2)CC1	-1.4	-0.2	0.0	-13.0	·	·
O=C(N[C@H]1C[C@H]2C(=O)N[C@@H](CO)C(=O)N2C1)c1cc(F)ccc1F	0.0	0.0	12.7	11.0	·	·
Cc1nn(C(=O)c2nn(C)cc2I)c(C)c1Cl	1.8	1.5	0.1	54.4*	2.0	-0.9
COc1ccc(C(=O)CNCC2CCCO2)cc1OC (stereo not drawn)	0.3	-0.2	1.6	68.8*	-14.4	1.1
COc1ccccc1NC(=O)C1=C(C)NC(SCC(=O)Nc2cccc(C)c2C)=C(C#N)C1c1ccco1 (stereo not drawn)	-0.3	-0.2	32.2*	56.1*	3.3	7.4
CCc1c(C)nc(NC2CCN(C(=O)C3(c4ccc(OC)cc4)CC3)CC2)[nH]c1=O	0.2	-0.2	5.5	-2.9	·	·
O=C(C1CCNCC1)N1CCN(Cc2ccc3c(c2)OCO3)CC1	-0.3	-0.4	-6.2	56.5*	9.0	13.1
CCc1ccccc1NC(=O)Cn1c(-c2nonc2N)nc2ccccc21	0.7	-0.1	7.3	-0.9	·	·
COc1ccc(CN2CCN(Cc3ccccc3C(F)(F)F)CC2)c(OC)c1OC	-0.6	-0.1	2.7	58.7*	5.4	15.6
O=C(O)Cn1c2ccccc2c2ccccc21	0.2	-0.1	-2.1	-9.2	·	·
COc1ccccc1-c1nnc2sc(-c3cc(OC)c(OC)c(OC)c3)nn12	-1.0	0.0	2.5	5.2	·	·
Cc1ccccc1NC(=O)CN(C)S(=O)(=O)c1ccc2[nH]c(=O)ccc2c1	0.9	0.3	7.3	2.9	·	·
CCOC(=O)c1c(-c2ccc(F)cc2)csc1NC(=O)CN1CCN(CC)CC1	-0.6	0.2	9.5	62.9*	5.0	13.7
O=C(Nc1nc2c(s1)CCC2C(=O)NCCCc1ccccc1)c1ccc(F)cc1 (stereo not drawn)	0.3	-0.1	-10.1	80.2*	3.8	18.8
CC1CCN(C(=O)CN2C(=O)NC(Cc3ccccc3)(Cc3ccccc3)C2=O)CC1	-2.3	0.0	5.9	3.7	·	·
Cc1ccc2ccc(C(Nc3ccccn3)c3cccc(O)c3)c(O)c2n1 (stereo not drawn)	-0.1	0.0	8.0	3.0	·	·
CCOc1cccc(OCCCNCCCOC)c1	1.1	-0.2	0.6	89.2*	-5.5	13.6
Cc1nc(NCC(C)C)nc(NCc2ccccc2)c1[N+](=O)[O-]	0.0	-0.2	-18.0	15.4	·	·
COC(=O)c1c(OCc2cccnc2)cc(=O)n2c1CCN(C(=O)C1CCCCC1)CC2	-1.0	0.0	-0.6	68.7*	-5.8	1.8
Cc1ccc(/C=c2\sc3ncnn3c2=O)o1	-0.4	-0.1	5.0	61.2*	22.8	-5.5
CCN(CC)c1ccc2cc(C(N)=O)c(=Nc3ccc(F)c(Cl)c3)oc2c1	-0.2	0.0	10.3	12.3	·	·
O=C(NCCc1ccc(O)cc1)C1CCN(c2ccc(Nc3cnccn3)nn2)CC1	2.2	0.1	9.7	9.3	·	·
SMILES	GPR151 ag	FBW7 act	TEAD-YAP inh	MITF inh	MITF inh conf	AlphaScreen intf2
CC(=O)Nc1ccc(Nc2cc(C)nc(Nc3ccccc3)n2)cc1	0.5	0.1	-16.9	6.2	·	·
N#Cc1ccc(-c2ccc(F)cc2)nc1SCC(=O)NC1CC1	0.7	0.2	4.6	51.8*	-3.1	2.6
O=S(=O)(NCCSCc1ccccc1)c1ccc(Cl)cc1	-1.1	0.6	1.7	0.9	·	·
COc1cccc(CNC(=O)CC(NS(=O)(=O)c2ccc(F)cc2)c2cccc(OC)c2OC)c1 (stereo not drawn)	1.5	-0.2	8.5	3.8	·	·
CCOc1ccc(-c2cn3c(CC(=O)N4CCN(c5ccccc5)CC4)csc3n2)cc1	0.7	0.0	0.2	55.0*	4.2	6.0
CC1(C)Cc2c(sc(NC(=O)CN3C(=O)C4CC=C(Cl)CC4C3=O)c2C#N)CO1 (stereo not drawn)	0.5	0.0	8.6	2.9	·	·
Cc1ccc(N2C(=O)c3ccc(Oc4cccc([N+](=O)[O-])c4)cc3C2=O)cc1	-0.1	0.0	7.1	-1.6	·	·
COc1cc(CNc2nc(C)c(-c3ccn(CC4CCCN(C)C4)n3)s2)cc(OC)c1 (stereo not drawn)	0.1	-0.1	7.4	-17.9	·	·
CCN1CCN(S(=O)(=O)/C=C/c2ccccc2)CC1	-0.2	0.2	2.4	73.6*	-10.2	-5.4
Brc1cccc(OCCn2cnc3ccccc32)c1	0.1	0.0	-2.6	68.1*	4.0	15.7
Cc1ccc(N2C(=O)C3ON(c4ccccc4)C(c4ccc([N+](=O)[O-])cc4)C3C2=O)cc1 (stereo not drawn)	1.5	-0.1	-1.4	60.7*	5.1	-4.4
O=C(CC(=O)c1ccco1)Nc1cc(Cl)ccc1Cl	-1.0	0.3	-19.7	55.7*	-0.1	15.3
NC1=NC(=O)/C(=C\c2ccc(-c3cccc(Cl)c3)o2)S1	1.4	0.1	-3.9	15.3	·	·
O=S(=O)(Cc1ccc(F)cc1)NCC(c1ccsc1)N1CCOCC1 (stereo not drawn)	0.1	0.0	6.0	78.1*	-2.0	-0.7
CCOC(=O)c1c(-c2ccc(OC)c(OC)c2)csc1NC(=O)CCN1CCN(C)CC1	-0.8	-0.2	5.0	81.0*	-4.8	3.5
NS(=O)(=O)c1ccc(CCNC(=O)CSc2nc3ccccc3c(=O)n2CC2COc3ccccc3O2)cc1 (stereo not drawn)	1.1	-0.1	2.5	5.9	·	·
Nc1ncc([N+](=O)[O-])c(Oc2ccccc2F)n1	-0.2	-0.3	-1.5	5.3	·	·
Cn1c(/C=C2\C(=O)N(Cc3ccccc3)c3ccccc32)nc2ccccc2c1=O	1.1	-0.1	-3.5	3.9	·	·
O=C(c1ccc(F)cc1)N1CCN(Cc2ccncc2)CC1	0.0	-0.1	-4.6	63.2*	10.1	-7.1
CS(=O)(=O)N1CCN(Cc2nc3ccccc3[nH]2)CC1	-1.0	-0.5	-0.1	71.7*	8.0	12.2
COc1ccc(C2C(C(=O)OC(C)C)=C(C)NC3=C2C(=O)CC(C)(C)C3)c(OC)c1OC (stereo not drawn)	0.7	-0.2	-6.9	-6.2	·	·
CC(=O)/C=C(\C)NC(C)C(=O)O (stereo not drawn)	0.3	-0.2	-8.4	8.0	·	·
C=CCNC(=O)c1cc(-c2ccc(F)cc2)on1	-0.9	-0.1	-111.4	7.8	·	·
Cc1ccccc1CN1CCCN(C)CC1	0.4	-0.1	9.2	4.8	·	·
Cc1ccc(-c2csc(NC(=O)c3cc(Cl)cc(Cl)c3)n2)c(C)c1	-1.6	-0.1	7.9	75.5*	1.6	10.0
O=C(CN1CCN(Cc2ccccc2)CC1)Nc1ccc(C(=O)N2CCCCC2)cc1	1.0	0.0	3.0	65.4*	12.5	-1.8
Cc1cc(Cl)c(OCCN2CCN(C)CC2)c(Br)c1	1.8	0.0	-6.3	55.0*	1.1	6.4
C/C(=N\NC(=O)c1ccc(N(C)S(=O)(=O)c2ccccc2)cc1)c1ccccc1O	-0.6	-0.3	14.6	-1.2	·	·
Cc1ccc(C23CC4CC(CC(C4)C2)C3)cc1[N+](=O)[O-]	1.2	-0.3	-4.5	54.2*	4.5	12.8

Bioassay records (PubChem)
